Bioassay records as filed in PubChem.
In the library only some 1.7% were active in any assay of this set; here they are far more common.
F508del corr – F508del CFTR correction, initial screen, CFBE line, single point; CFBE cells, YFP halide quenching; stimulated with forskolin plus potentiator P3; % fluorescence drop versus neutral controls; activity (quench increase), % at 7.58 µM; hit rate 0.36% among 350,000;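 active = mean added fluorescence quench of at least 8% versus neutral control, with both replicates also reaching 8%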;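 note: cells transiently co-express mutant CFTR-F508del with the halide-sensitive YFP; corrector assay measuring rescue of mutant channel to the surface after 24 h compound exposure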
FGF22 binding-1 – binders of human FGF22 protein, primary screen, FGF22 synaptogenesis inhibitor project, biophysical, thermal shift, single point | Fibroblast growth factor 22 (Homo sapiens), Q9HCT0 | recombinant FGF22 thermal shift, SYPRO orange fluorescence; percent of sucrose octasulfate shift, DMSO zero | activity (Tm shift, normalised), % at 9.99 µM | hit rate 1.5% among 340,000;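 active = mean Tm shift, scaled 0 neutral to 100 positive control, at about 1.3% or above, every replicate too, limit read from the data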
Target sequence (Q9HCT0 whole entry, looked up): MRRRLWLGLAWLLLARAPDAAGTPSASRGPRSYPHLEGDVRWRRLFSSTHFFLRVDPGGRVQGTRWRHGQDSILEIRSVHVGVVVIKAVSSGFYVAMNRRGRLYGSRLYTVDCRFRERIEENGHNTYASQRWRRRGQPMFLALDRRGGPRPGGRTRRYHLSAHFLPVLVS
Vif inh – HIV Vif self-association inhibitors, primary screen, imaging, HEK293T, single point | HEK293T cells, Vif self-association by quenched fluorescence, 24 h | inhibition, % at 7.49 µM | hit rate 0.35% among 340,000 | AID 602346, 2012; in the data active = inhibition above about 50%, passing the limit was not always enough
FGF22 binding-2 – binders of human FGF22 protein, dose response, FGF22 synaptogenesis inhibitor project, biophysical, thermal shift, cherry-pick retest; shares compounds with FGF22 binding-1; recombinant FGF22 thermal shift, SYPRO orange fluorescence; thermal shift activity, °C (ΔTm) at 38 µM; hit rate 2% among 1,000; AID 720646, 2013;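 active = fitted rise in melting shift crosses a set limit at or below the top valid dose tested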
FGF22 TSA – binders of human FGF22 protein, dose response, FGF22 synaptogenesis inhibitor project, biophysical, thermal shift, dry powder; Tm shift (activity), % at 38 µM; 50 tested, under 10 active; Thermal shift assay, SYPRO orange, melting temperature shift; AID 743017, 2013; shares compounds with FGF22 binding-1;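 active = compounds whose fitted dose curve of melting temperature shift rises past a set threshold within the tested doses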
SYPRO no-protein – compound-only thermal shift signal without protein, dose response, artefact control for FGF22 binder project, biochemical, cherry-picked samples, RT-PCR instrument; shares compounds with FGF22 binding-1; compound-only SYPRO orange thermal shift counter-screen, no protein; AC50, µM (top dose mostly 38 µM); hit rate 2% among 1,000; AID 743019, 2013;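 active = rising signal whose fitted curve reaches the 0.54 level within the top valid dose, showing a melting point, actives reach about 13 µM in these data; inactive = the rest, including activity in the opposite direction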; note: value is where the raw curve crosses a fixed level and not half-maximal
* hit, by the source's call; ! = not active in a repeat; [ ] = another dose, or the depositor's remark.

What do the screens show for `C[C@@H]1CN([C@H](C)CO)C(=O)c2cc(-c3ccccc3)cnc2O[C@@H]1CN(C)C(=O)c1ccccc1F`?
F508del corr: 3; FGF22 binding-1: 0

How did COc1cccc(/C=N/Nc2ccc([N+](=O)[O-])cc2)c1O do in these assays?
F508del corr: 1; FGF22 binding-1: 0; Vif inh: -5

What do the screens show for `COC(=O)/C(C(C)=O)=C(/C=C/C=C/N(C)C)N(C)C`?
F508del corr: -1; FGF22 binding-1: 0; Vif inh: 9

Results for C[C@@H]1CN([C@@H](C)CO)C(=O)c2cc(NS(=O)(=O)c3ccccc3)ccc2O[C@@H](C)CCCCO[C@@H]1CN(C)C(=O)Cc1ccccc1 ?
F508del corr: -1; FGF22 binding-1: 0

What do the screens show for `CC(C)COc1ccc(C(=O)N/C(=C\c2cccc([N+](=O)[O-])c2)C(=O)O)cc1`?
F508del corr: 2; FGF22 binding-1: -1; Vif inh: -2

How did CCN(CC)c1ccc(/C=N/NC(=O)c2c[nH]c3ccccc23)cc1 do in these assays?
FGF22 binding-1: 1.8*; Vif inh: -2; FGF22 binding-2: -0.099; SYPRO no-protein: inactive

What do the screens show for `O=C(NCCc1c[nH]c2ccccc12)c1ccc(Cl)cc1`?
F508del corr: 1; FGF22 binding-1: 2.4*; Vif inh: -1; FGF22 binding-2: -0.006; FGF22 TSA: 0; SYPRO no-protein: inactive

How did C[C@@H]1CN([C@@H](C)CO)C(=O)CCCn2nncc2CO[C@@H]1CN(C)S(=O)(=O)c1ccc(F)cc1 do in these assays?
F508del corr: -1; FGF22 binding-1: 1.3*!; Vif inh: -5; FGF22 binding-2: 0.058[42 µM]; SYPRO no-protein: inactive

What do the screens show for `CN1CCN(C(=O)C[C@H]2C=C[C@H](NC(=O)c3ccc4c(c3)OCO4)[C@H](CO)O2)CC1`?
F508del corr: 2; FGF22 binding-1: 1.5*; FGF22 binding-2: 0.042[42 µM]; SYPRO no-protein: inactive

What do the screens show for `O=C(C[C@@H]1CC[C@@H]2[C@H](COC[C@H](O)CN2Cc2cccc(C(F)(F)F)c2)O1)NCCc1ccccc1`?
F508del corr: -2; FGF22 binding-1: 0

What do the screens show for `O=C(c1ccc2c(c1)OCO2)N1CC(=O)N2[C@H](C1)[C@H](c1ccc(C#CCC3CCCC3)cc1)[C@@H]2CO`?
F508del corr: 8; FGF22 binding-1: 2.3*; FGF22 binding-2: 0.049; SYPRO no-protein: inactive

How did O=C(Nc1cc(Cl)cc(Cl)c1)N[C@@H]1CC[C@@H](CCNS(=O)(=O)c2cccc(F)c2)O[C@H]1CO do in these assays?
F508del corr: 3; FGF22 binding-1: 2.6*; FGF22 binding-2: -0.22[42 µM]; FGF22 TSA: 0; SYPRO no-protein: inactive

How did O=C(NC1CCC1)[C@@H]1[C@@H](CO)[C@@H]2Cn3c(ccc(-c4ccccc4)c3=O)[C@@H]2N1CCc1ccccc1 do in these assays?
F508del corr: 0; FGF22 binding-1: 0

What do the screens show for `OC[C@H]1CC[C@@H]2O[C@H](CCc3ccc(C#CCc4ccccc4)cc3)[C@H](n3cc(-c4ccccc4)nn3)C[C@@H]2O1`?
F508del corr: -1

Results for CCc1nnc(NS(=O)(=O)c2ccc(NC(=S)NC(=O)/C=C/c3ccc([N+](=O)[O-])cc3)cc2)s1 ?
F508del corr: -2; FGF22 binding-1: 2.5*; Vif inh: -1; FGF22 binding-2: -0.005; SYPRO no-protein: inactive

Results for COc1ccc(NC(=O)N(C)C[C@H]2OCCCC[C@H](C)Oc3ccc(NS(=O)(=O)c4ccc(C)cc4)cc3C(=O)N([C@H](C)CO)C[C@@H]2C)cc1 ?
F508del corr: 0

What do the screens show for `CCCCC(=O)NC(c1ccc(OC)cc1)c1ccc2cccnc2c1O` (configuration not stated)?
F508del corr: 4; FGF22 binding-1: 0; Vif inh: -1

Results for NCC[C@H]1CC[C@H](NC(=O)Nc2ccc(F)cc2)[C@@H](CO)O1 ?
F508del corr: 1; FGF22 binding-1: 0

What do the screens show for `Cc1ccc(S(=O)(=O)N[C@H]2CC[C@H](CCn3cc(-c4cccc(F)c4)nn3)O[C@H]2CO)cc1`?
F508del corr: 1; FGF22 binding-1: 0

Results for Cc1ccc(S(=O)(=O)N(C)C[C@H]2OCCCC[C@H](C)Oc3ccc(NS(=O)(=O)c4ccc(Cl)cc4)cc3C(=O)N([C@H](C)CO)C[C@H]2C)cc1 ?
F508del corr: 2; FGF22 binding-1: 0

How did O=C(CSc1nc2[nH]ncc2c(=O)[nH]1)Nc1nccs1 do in these assays?
F508del corr: 0; FGF22 binding-1: 0

What do the screens show for `Cc1cccc(S(=O)(=O)N2CCCCN3[C@@H](CO)[C@@H](c4ccc(C#C[C@H](C)O)cc4)[C@@H]3C2)c1`?
F508del corr: 0; FGF22 binding-1: 1.3*; FGF22 binding-2: -0.087[42 µM]; SYPRO no-protein: inactive

Results for C[C@H](CO)N1C[C@H](C)[C@H](CN(C)Cc2ccc(C(=O)O)cc2)Oc2c(NC(=O)C3CCCCC3)cccc2C1=O ?
F508del corr: -4; FGF22 binding-1: 0

How did COc1ccc(C(=O)C2CCCN(C(=O)Cn3cncn3)C2)cc1OC (configuration not stated) do in these assays?
F508del corr: -1; FGF22 binding-1: 0; Vif inh: 16

How did COc1ccc(-c2ccc([C@H]3[C@H](CO)N4C(=O)CN(C(=O)c5ccccn5)C[C@@H]34)cc2)cc1 do in these assays?
F508del corr: -1

Results for C[C@H]1CN([C@@H](C)CO)C(=O)c2cc(C#Cc3cccnc3)cnc2O[C@@H]1CN(C)C(=O)CC1CC1 ?
F508del corr: 3; FGF22 binding-1: 0

How did N#Cc1c(-c2ccccc2)nc(-c2ccncc2)[nH]c1=O do in these assays?
F508del corr: -8; FGF22 binding-1: 1.6*; Vif inh: -4; FGF22 binding-2: 0.14; SYPRO no-protein: inactive

What do the screens show for `COc1ccc(/C=N/Nc2ccc([N+](=O)[O-])cc2)cc1O`?
F508del corr: 1; FGF22 binding-1: 1.8*; Vif inh: -9; SYPRO no-protein: inactive

What do the screens show for `CO[C@H]1CN(C)C(=O)c2ccc(NC(C)=O)cc2OC[C@H](C)N(Cc2ccncc2)C[C@@H]1C`?
F508del corr: -1; FGF22 binding-1: 0

What do the screens show for `CCOC(=O)c1sc(NC(=O)Nc2ccccc2Cl)cc1C`?
Vif inh: -2
